Source: PubChem BioAssay AID687014 (The Scripps Research Institute Molecular Screening Center, 2013)
About 6,800 (1.8%) of roughly 370,000 compounds were called active. The sample as a whole holds a higher share of actives than the screen did. A number with no mark means an inactive call.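 Rule for the calls: active = activation above a cutoff set at the mean of all screened compounds plus 3 SD (cut at about 10% in these data); inactive = the rest.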

System: Nuclear hormone receptor DAF-12 (Heterodera glycines), GAL4 fusion
Assay: H. glycines DAF-12 receptor agonists, primary screen, cell-based, luminescence, HEK293, GAL4 fusion, UAS-luciferase (AID 687014);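 note: 0% = DMSO wells and 100% = sodium butyrate wells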
Settings: HEK293 GAL4-hgDAF12 UAS-luciferase reporter, agonist luminescence; at 6.8 µM; hits give high values; normalized to butyrate control

Q: With `Cc1ccc(CN2CCCCC(NC(=O)C3CCCCC3)C2=O)cc1` (stereo not drawn) as the compound, how does the activation read?
A: -1.5%

Q: `COC(=O)[C@]12C[C@H](CC(=O)N3CCOCC3)C(=O)N(Cc3ccc(Cl)cc3Cl)C1=C[C@H](COCc1ccccc1)O[C@@H]2C` was tested. Which activation did it give?
A: -2.38%

Q: `Cc1cnc(NC(=O)c2ccccn2)s1` was tested. Which activation did it give?
A: 16.5% (active)

Q: For `Cc1cc(NS(=O)(=O)c2ccc(NC(=O)CSc3nnc(SCc4ccc(F)cc4)s3)cc2)nc(C)n1`, which activation is on record?
A: 1.18%

Q: For `Cc1csc2nc(COC(=O)c3cccc(N(C)C)c3)cc(=O)n12`, which activation is on record?
A: 1.98%

Q: With `O=C(C(NS(=O)(=O)c1cccc2nsnc12)c1ccccc1)N1CCN(c2ccccc2)CC1` (stereo not drawn) as the compound, how does the activation read?
A: 0.47%

Q: `Cn1c(NC(=O)c2ccccc2)nc2ccccc21` was tested. Which activation did it give?
A: 15.2% (active)

Q: How did the activation turn out when `Clc1ccccc1-c1cc(COc2ccc3ccccc3c2)no1` was run?
A: 0%

Q: Which activation does the source give for `COc1ccc(CN2C(=O)N3Cc4cc(OC)ccc4C3CS2(=O)=O)cc1` (stereo not drawn) here?
A: -2.75%

Q: Which activation does the source give for `CCOC(=O)[C@]12CCCC3=C1N(CCC3)C(=O)[C@@H](CC(=O)NCc1cccs1)C2` here?
A: 1.07%

Q: Which activation does the source give for `O=C(NCCc1c[nH]c2ccccc12)OCc1cn(-c2c(F)cccc2F)nn1` here?
A: -0.77%

Q: How did the activation turn out when `COc1cccc(/C=C2\CC3(OC(C)=O)CCCN2C3)c1` (stereo not drawn) was run?
A: 1.14%

Q: How did the activation turn out when `COc1cccc(CNCc2ccc3c(c2)OCO3)c1` was run?
A: -0.87%

Q: For `O=C1[C@@H](c2ccccc2)[C@@H](c2ccccc2)N1c1ccccc1`, which activation is on record?
A: -0.47%

Q: Which activation does the source give for `Cc1ccc(SCCC(=O)NCc2ccccn2)cc1` here?
A: 0.65%

Q: With `Fc1cccc(Cl)c1CSc1ccc(-c2ccco2)nn1` as the compound, how does the activation read?
A: 10.6% (active)

Q: Which activation does the source give for `O=C(CCS(=O)(=O)Cc1ccccc1F)NCCCN1CCCCC1` here?
A: 0.82%

Q: `CSCCC(NC(=O)c1ccco1)C(=O)OCC(=O)Nc1ncc(Cl)c(C)c1Cl` (stereo not drawn) was tested. Which activation did it give?
A: -1.62%

Q: Which activation does the source give for `O=C(Cn1c(N2CCN(C/C=C/c3ccccc3)CC2)nc2ccccc21)c1ccccc1` here?
A: -0.26%

Q: For `Cc1csc(NC(=O)CSc2nnc(-c3cccnc3)o2)n1`, which activation is on record?
A: 4.01%

Q: Which activation does the source give for `COc1ccc(CNC(=O)COC(=O)c2sccc2C)cc1OC` here?
A: 0.76%

Q: `CCOC(=O)C1(Cc2ccccc2)CCN(Cc2cn(C(C)=O)c3ccccc23)CC1` was tested. Which activation did it give?
A: 1.22%

Q: For `O=C(c1cc(COc2cccc(C(F)(F)F)c2)on1)N1CCSCC1`, which activation is on record?
A: -1.54%

Q: `Cc1ccc(-c2cn3cc(C)ccc3n2)cc1` was tested. Which activation did it give?
A: -15.8%

Q: `O=C(Nc1ccc(F)cc1)c1cc2c(s1)CCCC2` was tested. Which activation did it give?
A: 10.8% (active)

Q: How did the activation turn out when `Cc1cc(NC(=O)C(C)N2C(=O)c3ccccc3S2(=O)=O)no1` (stereo not drawn) was run?
A: -0.78%

Q: For `C=CCN1C(=O)[C@@H](CC(=O)NCCCCc2ccccc2)[C@]2(C(=O)OCC)CCCCC/C=C/12`, which activation is on record?
A: 2.01%

Q: For `CC1CCN(C(=O)COC(=O)c2cc(=O)[nH]c3ccccc23)CC1`, which activation is on record?
A: 12.3% (active)

Q: With `COC(=O)C1=C(C)N(Cc2ccccc2C(F)(F)F)C(=NCc2ccc(C(F)(F)F)cc2)NC1c1ccc(F)cc1` (stereo not drawn) as the compound, how does the activation read?
A: 0.87%

Q: For `CCC(NC(=O)C1C2C=CC3(CN(Cc4ccccc4)C(=O)C13)O2)c1ccccc1` (stereo not drawn), which activation is on record?
A: -3.86%

Q: For `CN1CCN(c2ccc(NC(=O)c3ccc4c(c3)OCCO4)cc2Cl)CC1`, which activation is on record?
A: 28.8% (active)

Q: For `COC(=O)[C@@]12CCCCC3=C1N(CCC3)C(=O)[C@H]2CC(=O)NCc1cccc2ccccc12`, which activation is on record?
A: -3.73%

Q: `O=C(NC1CCC1)c1ccc(C#Cc2cccc(F)c2)c[n+]1[O-]` was tested. Which activation did it give?
A: 4.83%

Q: For `Cc1cccc(NC(=O)c2ccc3ccccc3n2)n1`, which activation is on record?
A: 14.8% (active)

Q: `Cc1cccc(NC(=O)c2cccc(C(=O)Nc3cccc(C)c3C)n2)c1C` was tested. Which activation did it give?
A: -1.93%

Q: With `CC(CCN1CCC(C(O)(c2ccccc2)c2ccccc2)CC1)Oc1ccc(C(F)(F)F)cc1` (stereo not drawn) as the compound, how does the activation read?
A: 0.45%

Q: For `CCCCCCc1cc2cc(-c3nnc(-c4cccc(OC)c4)o3)c(=O)oc2cc1O`, which activation is on record?
A: 4.05%

Q: With `N#Cc1c(-c2ccccc2)c(-c2ccccc2)n[nH]c1=O` as the compound, how does the activation read?
A: 0.04%

Q: How did the activation turn out when `O=C(NCc1ccco1)c1ccc(NS(=O)(=O)c2cccc([N+](=O)[O-])c2)cc1` was run?
A: 0.98%

Q: Which activation does the source give for `Cc1cc2c(C)nc(N/N=C/c3ccccc3)nc2o1` here?
A: 4.01%

Q: For `O=C(CSc1nc2ccccc2nc1N1CCCCC1)N1CCN(S(=O)(=O)c2cccc([N+](=O)[O-])c2)CC1`, which activation is on record?
A: 0.48%

Q: `CC(=O)c1sc(N/N=C\c2ccc(C)cc2)nc1C` was tested. Which activation did it give?
A: 11.2% (active)

Q: For `O=C(NN=Cc1ccco1)C(=O)Nc1ccc(Cl)c([N+](=O)[O-])c1`, which activation is on record?
A: -2.99%

Q: For `CC1CCCN(c2ccc(C(=O)NCCc3ccccc3)cn2)C1` (stereo not drawn), which activation is on record?
A: 18.4% (active)

Q: With `CC1CCN(C(=O)c2ncn3c2C(=O)N[C@@H](C)C3)CC1` as the compound, how does the activation read?
A: 0.1%

Q: For `Cc1ccc(CN2CCN(Cc3ccccc3-c3ccco3)CC2CCO)o1` (stereo not drawn), which activation is on record?
A: -2.88%

Q: Which activation does the source give for `COc1cccc(NC(=O)N(C)C[C@@H]2OCc3cn(nn3)CCCC(=O)N([C@@H](C)CO)C[C@H]2C)c1` here?
A: -1.94%

Q: `Cc1cc(NC(=O)CSc2nnnn2-c2ccc(F)cc2)no1` was tested. Which activation did it give?
A: 1.39%

Q: With `COc1ccccc1C(=O)CSc1nnc(-c2ccccn2)n1-c1ccccc1` as the compound, how does the activation read?
A: -5.4%

Q: Which activation does the source give for `Cc1cccc(Nc2nc(-c3ccccc3)cs2)n1` here?
A: 18.8% (active)

Q: With `C=CS(=O)(=O)N(Cc1nnn(Cc2ccccc2)c1Br)[C@H](C(=O)OC)C(C)C` as the compound, how does the activation read?
A: -3.42%

Q: Which activation does the source give for `CC[C@H](C)[C@H]1CNC(=O)C(=O)N1CC1CCN(CCc2ccc(OC)c(OC)c2)CC1` here?
A: -1.21%

Q: With `CCOc1ccc(-n2c(SCC(=O)Nc3cc(C)c(NC(=O)c4ccccc4)cc3OC)nnc2-c2cccs2)cc1` as the compound, how does the activation read?
A: 7.81%

Q: With `O=C(Nc1cc(Cl)cc(Cl)c1)OCCN1CCCC12CCC(c1ccccc1)CC2` (stereo not drawn) as the compound, how does the activation read?
A: -0.4%

Q: Which activation does the source give for `COC(=O)c1ccc(N2CCOCC2)c(NC(=O)c2ccc3c(c2)OCCO3)c1` here?
A: 0.79%

Q: For `COC(=O)[C@]12C[C@H](CC(=O)N3CCOCC3)C(=O)N(Cc3ccc(Cl)cc3Cl)C1=C[C@H](C(C)C)O[C@@H]2C1CC1`, which activation is on record?
A: -3.62%

Q: How did the activation turn out when `CCOC(=O)[C@@]12CCC3=C1N(CCC3)C(=O)[C@H](CC(=O)N1CCN(C(=O)c3ccco3)CC1)C2` was run?
A: -0.79%

Q: How did the activation turn out when `COc1ccc(CCc2nc(-c3cccs3)no2)cc1` was run?
A: 11.6% (active)

Q: With `Cc1ccccc1Nc1nc(-c2cccnc2)cs1` as the compound, how does the activation read?
A: 17.6% (active)

Q: For `COc1ccc(-c2ccccc2C2Cc3nnccc3CN2C(=O)Nc2ccccc2)cc1` (stereo not drawn), which activation is on record?
A: -0.36%

Q: `COc1ccc(CCNC(=O)CSc2nc3c([nH]2)c(=O)n(C)c(=O)n3C)cc1` was tested. Which activation did it give?
A: 0.07%

Q: `Cc1ccnc(NC(=O)CNC(=O)c2ccccc2)c1` was tested. Which activation did it give?
A: 2.39%

Q: `CN(c1ccccc1)S(=O)(=O)c1ccc(C(=O)NCCc2ccccc2)cc1` was tested. Which activation did it give?
A: 4.14%

Q: Which activation does the source give for `O=C(Nc1ccn(Cc2ccccc2)n1)c1n[nH]c([N+](=O)[O-])c1Cl` here?
A: 16.8% (active)

Q: Which activation does the source give for `CC(=O)c1ccc(Nc2nc(C(N)c3ccccc3)cs2)cc1` (stereo not drawn) here?
A: 2.66%

Q: With `Cc1cnc(NC(=O)c2ccc(Cl)nc2)s1` as the compound, how does the activation read?
A: 12.4% (active)

Q: `Nn1c(SCC(=O)N2c3ccccc3Sc3ccccc32)nnc1-c1n[nH]c2c1CCC2` was tested. Which activation did it give?
A: -2.62%

Q: For `O=C(Nc1cc(F)cc(F)c1)OC1CCC12CCC(c1ccccc1)CC2` (stereo not drawn), which activation is on record?
A: 2.34%

Q: How did the activation turn out when `CS(=O)(=O)N1CCc2cc(C(=O)Nc3ccccc3)ccc21` was run?
A: 2.16%

Q: For `COc1ccccc1NC(=O)C(C)OC(=O)c1ccc(-n2cnnn2)cc1` (stereo not drawn), which activation is on record?
A: -3.02%

Q: For `CCOc1ccc(NC(=O)c2ccc(NC(=O)C3CCCO3)cc2)cc1` (stereo not drawn), which activation is on record?
A: -1.61%

Q: With `Cc1noc(C)c1NC(=O)Nc1ccc2c(c1)C(=O)N([C@H](C)CO)C[C@H](C)[C@H](CN(C)Cc1ccncc1)OCCCC[C@@H](C)O2` as the compound, how does the activation read?
A: 2.01%

Q: For `C#CCN([C@H](C(=O)OC)C(C)CC)S(=O)(=O)c1ccccc1Br` (stereo partly drawn), which activation is on record?
A: 0.28%

Q: Which activation does the source give for `CC1=C(N2CCN(c3ncccn3)CC2)CCC1=O` here?
A: 1.9%

Q: For `Cc1ccc(Cc2c(-c3ccc(C)cc3)nc3c4ccccc4ccn23)cc1`, which activation is on record?
A: 0.89%

Q: How did the activation turn out when `Cc1ccc(-n2c(COc3ccccc3)nnc2SCC(=O)Nc2ccc3c(c2)OCCO3)cc1` was run?
A: -0.21%

Q: How did the activation turn out when `C=CCN(Cc1ccc2c(c1)OCO2)C(C#CC1CC1)C(C)(C)C` (stereo not drawn) was run?
A: 0.18%

Q: With `Cc1ccc(-c2csc(N(Cc3ccco3)C(=O)c3cccs3)n2)cc1` as the compound, how does the activation read?
A: 4.33%

Q: Which activation does the source give for `COc1ccc(C(=O)N/N=C(\C)CC(=O)Nc2ccc(Cl)cn2)cc1` here?
A: 0.32%

Q: Which activation does the source give for `O=C(Nc1nc2ccc(Cl)cc2s1)c1cc(-c2ccc(Cl)cc2)nc2ccccc12` here?
A: -1.16%

Q: For `C=C(C)C#CC(Cc1ccccc1)N(CC1CC1)/C(N)=N/C(=O)OCc1ccccc1` (stereo not drawn), which activation is on record?
A: 1.8%

Q: For `CCCCOCCCNC(=O)C[C@H]1C[C@@]2(C(=O)OC)C(=C[C@H](COCc3ccccc3)O[C@@H]2C)N(Cc2cccc3ccccc23)C1=O`, which activation is on record?
A: 5.41%

Q: For `Cc1cc2nc3c(=O)[nH]c(=O)nc-3n(C[C@H](O)[C@H](O)[C@H](O)CO)c2cc1C`, which activation is on record?
A: -2.63%

Q: `C[C@H]1[C@H](NC(=O)c2cccc(N(C)C)c2)CC[C@@]23CCCN2C(=O)CCC[C@@H]13` was tested. Which activation did it give?
A: 4.78%

Q: With `C=CCN1[C@H](CC(C)C)COc2cccc(N3CCCC3)c2S1(=O)=O` as the compound, how does the activation read?
A: 1.57%

Q: How did the activation turn out when `O=C(Nc1ncccc1O)c1ccc(S(=O)(=O)N2CCCC2)cc1` was run?
A: 26.2% (active)

Q: Which activation does the source give for `O=C(CSC(=S)N1CCCCC1)c1c(F)cccc1F` here?
A: 16.9% (active)

Q: `CC(=O)C1=C(C)N(Cc2ccc(Cl)cc2)C(=S)NC1c1ccc(F)cc1` (stereo not drawn) was tested. Which activation did it give?
A: 3.22%

Q: How did the activation turn out when `CCCC[C@H]1C2CC(OC(=O)NCc3ccccc3)C(C2)[C@H]2CCCCN21` (stereo partly drawn) was run?
A: -3.36%

Q: Which activation does the source give for `CC(=O)c1cccc(NC(=O)Nc2ccc(C)cc2)c1` here?
A: 11.1% (active)

Q: `CCOc1ccc2nc(C(=O)N3CCCC(C)C3)sc2c1` (stereo not drawn) was tested. Which activation did it give?
A: 17.9% (active)

Q: For `N#Cc1ccc(N2Cc3ccccc3/C2=N/C(=O)Nc2ccc(Cl)cc2)cc1`, which activation is on record?
A: 2%

Q: For `COC(=O)c1sc(NC(=O)c2ccc(OC)cc2OC)nc1C`, which activation is on record?
A: 19.3% (active)
